Paper PMC9911399, “Two distinct binding modes provide the RNA-binding protein RbFox with extraordinary sequence specificity”
Numbering of substitutions follows the chain as printed; changes in the protein carry UniProt numbers. The full ranking holds about 16,000 sequences; the median of “ka relative to ugcaugu” is about 0.096, and the highest 2% start at about 0.35. The list comes from a sample in which the highest values are over-represented; it also holds similar and randomly drawn sequences.

T1: RBFOX1 RRM RbFoxmut (Fox-RRM*) (Homo sapiens, UniProt Q9NWB1 109-208, R118D;E147R;N151S;E152T)
T1 sequence: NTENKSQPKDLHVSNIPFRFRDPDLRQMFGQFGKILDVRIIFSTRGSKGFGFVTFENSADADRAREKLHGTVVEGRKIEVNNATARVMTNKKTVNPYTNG

B1: UCGACUC (DNA:RNA)
RNA: GGGAGACCGGAAUUCAGAUUGUCCUCGACUCUUAAAUCCCGUCGUAGCCACCA
DNA 1: CAATCTGAATTCCGGTCTCCC
DNA 2: TGGTGGCTACGACGGGATT
B2: UACACUA (DNA:RNA)
RNA: B1 RNA with C26A, G27C, C31A
DNA 1: CAATCTGAATTCCGGTCTCCC
DNA 2: TGGTGGCTACGACGGGATT
B3: UCCUGAU (DNA:RNA)
RNA: B1 RNA with G27C, A28U, C29G, U30A, C31U
DNA 1: CAATCTGAATTCCGGTCTCCC
DNA 2: TGGTGGCTACGACGGGATT
B4: ACCUCGU (DNA:RNA)
RNA: B1 RNA with U25A, G27C, A28U, U30G, C31U
DNA 1: CAATCTGAATTCCGGTCTCCC
DNA 2: TGGTGGCTACGACGGGATT
B5: GAGUAGC (DNA:RNA)
RNA: B1 RNA with U25G, C26A, A28U, C29A, U30G
DNA 1: CAATCTGAATTCCGGTCTCCC
DNA 2: TGGTGGCTACGACGGGATT
B6: AGAAUGA (DNA:RNA)
RNA: B1 RNA with U25A, C26G, G27A, C29U, U30G, C31A
DNA 1: CAATCTGAATTCCGGTCTCCC
DNA 2: TGGTGGCTACGACGGGATT
B7: AGAUUGA (DNA:RNA)
RNA: GGGAGACCGGAAUUCAGAUUGUCCAGAUUGAUUAAAUCCCGUCGUAGCCACCA
DNA 1: CAATCTGAATTCCGGTCTCCC
DNA 2: TGGTGGCTACGACGGGATT
B8: ACCAGAA (DNA:RNA)
RNA: B7 RNA with G26C, A27C, U28A, U29G, G30A
DNA 1: CAATCTGAATTCCGGTCTCCC
DNA 2: TGGTGGCTACGACGGGATT
B9: GAUUGAC (DNA:RNA)
RNA: B7 RNA with A25G, G26A, A27U, U29G, G30A, A31C
DNA 1: CAATCTGAATTCCGGTCTCCC
DNA 2: TGGTGGCTACGACGGGATT
B10: GAAUGAC (DNA:RNA)
RNA: B7 RNA with A25G, G26A, U29G, G30A, A31C
DNA 1: CAATCTGAATTCCGGTCTCCC
DNA 2: TGGTGGCTACGACGGGATT
B11: CGAUGAC (DNA:RNA)
RNA: B7 RNA with A25C, U29G, G30A, A31C
DNA 1: CAATCTGAATTCCGGTCTCCC
DNA 2: TGGTGGCTACGACGGGATT
B12: UGAAUAU (DNA:RNA)
RNA: B7 RNA with A25U, U28A, G30A, A31U
DNA 1: CAATCTGAATTCCGGTCTCCC
DNA 2: TGGTGGCTACGACGGGATT
B13: AGAUUAU (DNA:RNA)
RNA: B7 RNA with G30A, A31U
DNA 1: CAATCTGAATTCCGGTCTCCC
DNA 2: TGGTGGCTACGACGGGATT
B14: AAUCAGU (DNA:RNA)
RNA: B7 RNA with G26A, A27U, U28C, U29A, A31U
DNA 1: CAATCTGAATTCCGGTCTCCC
DNA 2: TGGTGGCTACGACGGGATT
B15: GCAACGU (DNA:RNA)
RNA: B1 RNA with U25G, G27A, U30G, C31U
DNA 1: CAATCTGAATTCCGGTCTCCC
DNA 2: TGGTGGCTACGACGGGATT
B16: UGGCAUA (DNA:RNA)
RNA: B1 RNA with C26G, A28C, C29A, C31A
DNA 1: CAATCTGAATTCCGGTCTCCC
DNA 2: TGGTGGCTACGACGGGATT
B17: UGGCAGA (DNA:RNA)
RNA: B7 RNA with A25U, A27G, U28C, U29A
DNA 1: CAATCTGAATTCCGGTCTCCC
DNA 2: TGGTGGCTACGACGGGATT
B18: UGGCACC (DNA:RNA)
RNA: B1 RNA with C26G, A28C, C29A, U30C
DNA 1: CAATCTGAATTCCGGTCTCCC
DNA 2: TGGTGGCTACGACGGGATT
B19: UGGCAUC (DNA:RNA)
RNA: B1 RNA with C26G, A28C, C29A
DNA 1: CAATCTGAATTCCGGTCTCCC
DNA 2: TGGTGGCTACGACGGGATT
B20: UGGCAUU (DNA:RNA)
RNA: B1 RNA with C26G, A28C, C29A, C31U
DNA 1: CAATCTGAATTCCGGTCTCCC
DNA 2: TGGTGGCTACGACGGGATT
B21: UGGCAUG (DNA:RNA)
RNA: B1 RNA with C26G, A28C, C29A, C31G
DNA 1: CAATCTGAATTCCGGTCTCCC
DNA 2: TGGTGGCTACGACGGGATT
B22: UAUCAAU (DNA:RNA)
RNA: B1 RNA with C26A, G27U, A28C, C29A, U30A, C31U
DNA 1: CAATCTGAATTCCGGTCTCCC
DNA 2: TGGTGGCTACGACGGGATT
B23: CCACUGA (DNA:RNA)
RNA: B7 RNA with A25C, G26C, U28C
DNA 1: CAATCTGAATTCCGGTCTCCC
DNA 2: TGGTGGCTACGACGGGATT
B24: UCUUCCC (DNA:RNA)
RNA: B1 RNA with G27U, A28U, U30C
DNA 1: CAATCTGAATTCCGGTCTCCC
DNA 2: TGGTGGCTACGACGGGATT
B25: UUAUACA (DNA:RNA)
RNA: B7 RNA with A25U, G26U, U29A, G30C
DNA 1: CAATCTGAATTCCGGTCTCCC
DNA 2: TGGTGGCTACGACGGGATT
B26: CAUUUCC (DNA:RNA)
RNA: B7 RNA with A25C, G26A, A27U, G30C, A31C
DNA 1: CAATCTGAATTCCGGTCTCCC
DNA 2: TGGTGGCTACGACGGGATT
B27: GUAUGUG (DNA:RNA)
RNA: B7 RNA with A25G, G26U, U29G, G30U, A31G
DNA 1: CAATCTGAATTCCGGTCTCCC
DNA 2: TGGTGGCTACGACGGGATT
B28: GGAUGUG (DNA:RNA)
RNA: B7 RNA with A25G, U29G, G30U, A31G
DNA 1: CAATCTGAATTCCGGTCTCCC
DNA 2: TGGTGGCTACGACGGGATT
B29: GGAGAUG (DNA:RNA)
RNA: B7 RNA with A25G, U28G, U29A, G30U, A31G
DNA 1: CAATCTGAATTCCGGTCTCCC
DNA 2: TGGTGGCTACGACGGGATT
B30: CUAUGUG (DNA:RNA)
RNA: B7 RNA with A25C, G26U, U29G, G30U, A31G
DNA 1: CAATCTGAATTCCGGTCTCCC
DNA 2: TGGTGGCTACGACGGGATT
B31: UUAUGUA (DNA:RNA)
RNA: B7 RNA with A25U, G26U, U29G, G30U
DNA 1: CAATCTGAATTCCGGTCTCCC
DNA 2: TGGTGGCTACGACGGGATT
B32: GUGUCCG (DNA:RNA)
RNA: B1 RNA with U25G, C26U, A28U, U30C, C31G
DNA 1: CAATCTGAATTCCGGTCTCCC
DNA 2: TGGTGGCTACGACGGGATT
B33: GGAUGUC (DNA:RNA)
RNA: B7 RNA with A25G, U29G, G30U, A31C
DNA 1: CAATCTGAATTCCGGTCTCCC
DNA 2: TGGTGGCTACGACGGGATT
B34: UUGUAUG (DNA:RNA)
RNA: B1 RNA with C26U, A28U, C29A, C31G
DNA 1: CAATCTGAATTCCGGTCTCCC
DNA 2: TGGTGGCTACGACGGGATT
B35: CGUUGUG (DNA:RNA)
RNA: B7 RNA with A25C, A27U, U29G, G30U, A31G
DNA 1: CAATCTGAATTCCGGTCTCCC
DNA 2: TGGTGGCTACGACGGGATT
B36: UAUGUCC (DNA:RNA)
RNA: B1 RNA with C26A, G27U, A28G, C29U, U30C
DNA 1: CAATCTGAATTCCGGTCTCCC
DNA 2: TGGTGGCTACGACGGGATT
B37: GUGUAUG (DNA:RNA)
RNA: B1 RNA with U25G, C26U, A28U, C29A, C31G
DNA 1: CAATCTGAATTCCGGTCTCCC
DNA 2: TGGTGGCTACGACGGGATT
B38: CGUGUCG (DNA:RNA)
RNA: B7 RNA with A25C, A27U, U28G, G30C, A31G
DNA 1: CAATCTGAATTCCGGTCTCCC
DNA 2: TGGTGGCTACGACGGGATT

target: T1, RBFOX1 RRM RbFoxmut (Fox-RRM*); assay: EMSA; HiTS-Eq, 1 nM pool, 10 min; buffer printed only for the single-RNA assays: 10 mM Tris pH 7.5, 150 mM NaCl, 3.4 mM EDTA, 0.001% NP-40, 30 C; settings: tags: His6 N-terminal (pET28a); label: 5' 32P
Summary of the method: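 Purified RbFox RRM, wild type or mutant, was incubated for 10 min in 50 µL with 1 nM of a 5′-radiolabelled RNA pool carrying 7 randomized nucleotides, whose flanks were annealed to DNA oligonucleotides, over a series of increasing protein concentrations. Unbound RNA was resolved on 8% native PAGE, cut out, reverse-transcribed, barcoded by PCR and sequenced on an Illumina HiSeq 2500. Relative association constants were derived from changes in read counts for each RNA species versus the control reaction and normalised to the cognate motif.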

| Binder | binding signal |
| --- | --- |
| B1 | 0.0668 KA relative to UGCAUGU |
| B2 | 0.0954 KA relative to UGCAUGU |
| B3 | 0.0975 KA relative to UGCAUGU |
| B4 | 0.106 KA relative to UGCAUGU |
| B5 | 0.108 KA relative to UGCAUGU |
| B6 | 0.646 KA relative to UGCAUGU |
| B7 | 0.117 KA relative to UGCAUGU |
| B8 | 0.0963 KA relative to UGCAUGU |
| B9 | 0.109 KA relative to UGCAUGU |
| B10 | 0.829 KA relative to UGCAUGU |
| B11 | 0.141 KA relative to UGCAUGU |
| B12 | 0.0814 KA relative to UGCAUGU |
| B13 | 0.124 KA relative to UGCAUGU |
| B14 | 0.0868 KA relative to UGCAUGU |
| B15 | 0.094 KA relative to UGCAUGU |
| B16 | 0.127 KA relative to UGCAUGU |
| B17 | 0.0918 KA relative to UGCAUGU |
| B18 | 0.113 KA relative to UGCAUGU |
| B19 | 0.411 KA relative to UGCAUGU |

| Binder | binding signal |
| --- | --- |
| B20 | 0.1 KA relative to UGCAUGU |
| B21 | 1.17 KA relative to UGCAUGU |
| B22 | 0.0491 KA relative to UGCAUGU |
| B23 | 0.123 KA relative to UGCAUGU |
| B24 | 0.0652 KA relative to UGCAUGU |
| B25 | 0.0696 KA relative to UGCAUGU |
| B26 | 0.0842 KA relative to UGCAUGU |
| B27 | 0.787 KA relative to UGCAUGU |
| B28 | 0.451 KA relative to UGCAUGU |
| B29 | 0.312 KA relative to UGCAUGU |
| B30 | 0.134 KA relative to UGCAUGU |
| B31 | 0.19 KA relative to UGCAUGU |
| B32 | 0.216 KA relative to UGCAUGU |
| B33 | 0.295 KA relative to UGCAUGU |
| B34 | 1.24 KA relative to UGCAUGU |
| B35 | 0.17 KA relative to UGCAUGU |
| B36 | 0.107 KA relative to UGCAUGU |
| B37 | 1.38 KA relative to UGCAUGU |
| B38 | 0.126 KA relative to UGCAUGU |
